TWEAK Fn14 block: TWEAK-Fn14 signaling inhibition; TWEAK-stimulated Fn14 reporter cells, luciferase luminescence, 8 h; inhibition, % at 10 µM; hit rate 2% among 360,000; AID 1159606; in the data active means inhibition above about 50%
Peg3 promoter: reduces Peg3 promoter-driven luciferase expression in HeLa. AID 588405. hit rate 1.7% among 360,000. inhibition, % at 20 µM. HeLa PEG-Prom luciferase reporter, luminescence, overnight;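 active means inhibition of at least 50% at 20 µM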
TROY signal inh: TROY signaling inhibition; Q293 LMP1-TROYcd NF-kB luciferase reporter, 4 h; inhibition, % at 10 µM; hit rate 0.98% among 360,000;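 active means compounds whose plate-normalised and pattern-corrected inhibition of the luciferase reporter signal at the single screening dose is 50% or more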
MITF TRPM1 inh: inhibitors of MITF-driven TRPM1 promoter in melanoma cells; hit rate 0.83% among 330,000; SK-MEL-5 TRPM1 promoter luciferase, 24 h; inhibition, % at 12.5 µM;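 active means mean inhibition across replicates of 60% or more, whatever share of single replicates reaches that level; inconclusive means some that reach 60%, reason not given; inactive means mean inhibition across replicates below 60%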
Shn3 3UTR inh: Schnurri-3 reporter inhibition in Clone20 osteoblasts | hit rate 0.52% among 360,000 | AID 588674 | inhibition, % at 12.5 µM | Clone20 osteoblast Shn3 3'UTR firefly luciferase, 24 h;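 active means mean inhibition of at least 75% with every replicate also reaching 75%; inconclusive means mean inhibition at least 75% but some replicate below; inactive means mean inhibition below 75%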;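 further: 0% = median of neutral control wells and 100% = pilot-screen positive control compound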
EBV LMP1 NFkB: inhibitors of Epstein-Barr LMP1-induced NF-kappaB reporter | LMP1-induced NF-kappaB luciferase reporter cells, luminescence | inhibition, % at 12.5 µM | hit rate 0.69% among 350,000; in the data active means inhibition above about 41%; inconclusive means no clear call, values can overlap the other calls;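 further: 0% = neutral control wells and 100% = reference inhibitor control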
An asterisk follows results filed as active; ? = inconclusive; / = no result given. A selection: hits, their analogues and other compounds. The true share with any hit is near 4.1%.

SMILES	TWEAK Fn14 block	Peg3 promoter	TROY signal inh	MITF TRPM1 inh	Shn3 3UTR inh	EBV LMP1 NFkB
Nc1ncnc(Sc2ccccc2)c1[N+](=O)[O-]	57*	21	22	-6	9	24
Cc1ccc(NC(=O)Cc2c(C(=O)O)n(C)c3ccccc23)cc1F	-10	7	12	-6	-3	-13
Cc1ccc(C(=O)OC(C)C(=O)Nc2ccc3c(c2)OCO3)c(O)c1 (stereo not drawn)	3	-125	5	-17	11	-5
CCCN(CC(=O)Nc1ccccc1C)C(=O)c1ccc(N2CCCCCC2)c([N+](=O)[O-])c1	-8	8	-20	4	15	-2
CSc1nc2cc(Oc3cccc(Cl)c3Cl)c(Cl)cc2[nH]1	23	31	56*	2	4	5
COc1ccccc1-n1c(SCC(=O)N2CCCCC2)nc(O)c(Cc2ccccc2)c1=O	7	97*	-7	-5	-4	3
O=[N+]([O-])c1ccc(O)c(C2CCCCC2)c1	52*	39	61*	3	-2	3
C[C@@H]1CN([C@H](C)CO)C(=O)c2c(c3ccccc3n2C)-c2ccccc2CO[C@H]1CN(C)Cc1ccc(-c2ccccc2)cc1	44	83*	20	/	1	-5
COc1ccc(OC[C@@H](O)CNC(=O)c2cccc3c2C(=O)c2ccc(Cl)cc2S3(=O)=O)cc1	-26	-16	-21	-4	3	-7
CCOc1ccc(CNCCc2ccc(S(N)(=O)=O)cc2)cc1	2	-1	-14	-13	2	-2
CC(=O)Nc1ccc(OCC(O)Cn2c3ccccc3c3ccccc32)c(C)c1 (stereo not drawn)	58*	38	42	5	2	-4
CC(=O)NC12CC3CC(C1)CC(C(=O)OCC(=O)c1ccc4c(c1)OCCO4)(C3)C2	58*	-98	54*	-14	-53	-26
COc1ccc(CNC(=O)CNC(=O)CNS(=O)(=O)c2ccc(C)c(C)c2)cc1	7	18	-2	10	-11	-8
Cc1cccc(N2CCN(C(=O)[C@H](C)N3C(=O)C4CC=CCC4C3=O)CC2)c1C (stereo partly drawn)	-6	6	0	-1	5	5
Cc1ccc(S(=O)(=O)CCC(=O)OCC(=O)Nc2cc(S(=O)(=O)N3CCOCC3)ccc2C)cc1	-2	-4	-7	-10	88*	4
N#C/C(=C(/O)COC(=O)CSc1ccc(Cl)cc1)c1nc2ccccc2[nH]1	2	75*	6	2	4	3
COc1ccc(/C=C/C(=O)Nc2ccccc2C(=O)O)cc1	87*	-89	54*	-5	9	30
COc1cccc(/C=N/n2c(C3CCCCC3)n[nH]c2=S)c1O	60*	9	12	7	2	1
Cc1ccnc(Nc2nc3ccccc3o2)n1	80*	-4	31	17	15	40
O=C(NC(c1ccc(F)cc1)c1ccc2ccccc2n1)C1CCN(Cc2ccc3ccccc3n2)CC1 (stereo not drawn)	-11	10	-4	/	-7	/
O=C(c1ccc([N+](=O)[O-])cc1)N(Cc1cccs1)C1CCS(=O)(=O)C1 (stereo not drawn)	-3	-5	2	-4	-4	-1
O=C(NCCCc1ccccn1)C1CCC(=O)N(Cc2cccc(F)c2)C1 (stereo not drawn)	9	2	-2	3	-26	-7
COc1ccccc1-c1cnc(C(O)c2cc(Cl)cc(Cl)c2)[nH]1 (stereo not drawn)	0	35	9	/	-6	/
CN(c1cccc(NC(=O)Nc2cccc(Cl)c2)c1)S(C)(=O)=O	82*	-210	5	-16	-6	-3
O=C(COC(=O)c1ccccc1[N+](=O)[O-])c1ccc2c(c1)OCO2	78*	-66	78*	-54	-8	-14
SMILES	TWEAK Fn14 block	Peg3 promoter	TROY signal inh	MITF TRPM1 inh	Shn3 3UTR inh	EBV LMP1 NFkB
COc1ccc2cc(C(=O)C3CCCN(C(=O)c4cncs4)C3)ccc2c1 (stereo not drawn)	-34	-7	-31	7	-5	2
O=C(O)CCN1C(=O)c2ccc(NC(=O)CCc3ccccc3)cc2C1=O	9	7	4	6	3	-6
Cc1nc2ccccc2n1/N=C/c1ccc([N+](=O)[O-])s1	70*	43	4	82*	92*	-4
CCN1C(=O)C(CC(=O)Nc2ccc(Br)cc2)N(CCCc2ccccc2)C1=S (stereo not drawn)	21	58*	31	10	40	-10
N#Cc1cc(-c2ccccc2)nc(Oc2ccccc2)n1	61*	24	48	6	0	5
COc1ccc(C(=O)N2[C@@H](C(C)C)COc3cc(Br)ccc3S2(=O)=O)cc1	39	55*	31	-6	1	14
COc1ccc(NC(=O)c2ccc3nccnc3c2)cc1	34	-243	/	-64	-53	-25
O=C(CCNS(=O)(=O)c1ccc(Br)cc1)NC1CCC(O)CC1 (stereo not drawn)	9	0	-8	9	1	-2
CCn1c(SCC(=O)NCCCN2CCCC2=O)nnc1-c1cccc(C)c1	3	-45	-12	3	3	-4
CCCCCN(C(=O)CCC(=O)OCC(=O)c1cccc(OC)c1)c1c(N)n(CCCC)c(=O)[nH]c1=O	7	8	-26	-4	3	16
COc1ccc(C(C(=O)NC2CCCCC2)N(C(=O)CCCC(=O)Nc2ccccn2)c2ccc3c(c2)OCCO3)cc1 (stereo not drawn)	-1	3	0	14	21	1
Cc1ccc(S(=O)(=O)NCCNC(=O)CN2CCOCC2)cc1	20	-8	-12	-2	-5	-8
COC(=O)C1=C(C)N(Cc2ccccc2)C(=O)N[C@H]1c1cccc(C(F)(F)F)c1	-28	25	-21	/	-37	1
O=C(C#Cc1ccccc1)c1ccccc1	76*	100*	37	/	99*	-3
COCCCN(Cc1cc(OC)c(OC)c(OC)c1)C(=S)Nc1cccc(Cl)c1	4	13	6	/	82*	5
Cc1noc(C)c1NC(=O)Nc1cccc2c1O[C@H](CN(C)C(=O)Nc1ccc(C(F)(F)F)cc1)[C@@H](C)CN([C@H](C)CO)C2=O	0	-4	7	-10	22	4
COC(=O)c1c(NC(=S)Nc2ccc(F)cc2[N+](=O)[O-])sc2c1CCCCC2	-9	6	-19	8	-13	5
CN(C)S(=O)(=O)c1ccc(C(=O)Nc2nc(-c3cc4ccccc4o3)cs2)cc1	-16	-29	51*	15	62	2
C[C@@H]1CCCCO[C@@H](CN(C)C(=O)c2ccncc2)[C@@H](C)CN([C@H](C)CO)C(=O)c2cc(NC(=O)Cc3ccccc3)ccc2O1	-9	7	-15	/	10	2
COCCCNC(=O)c1ccc(OC)c(OC2CCN(C(C)C)CC2)c1	-15	5	-14	-5	-3	6
Oc1ccccc1C=Nc1cccc2ccccc12	69*	12	66*	21	-3	-3
Oc1c(Cl)cc(Cl)cc1C=Nc1ccc2c(c1)OCCO2	75*	-34	63*	29	26	5

Assay outcomes deposited in PubChem BioAssay by several laboratories.
